Assay outcomes (PubChem)
Sfp PPTase inh – Sfp phosphopantetheinyl transferase inhibition | Q9F4F7 | Potency, µM, for inactives: largest response in the series, negative = inhibition, actives largely listed as inhibitors | 3.5% of 310,000 active | Biochemical Sfp PPTase activity, qHTS;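 note: the enzyme is Sfp with the accession as filed and its product quenches rhodamine fluorescence; 0% = enzyme reaction without inhibitor and -100% = no enzyme wells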
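After 15 min at room temperature with compound, 15 nM Sfp received 5 uM rhodamine-CoA plus 12.5 uM BHQ-2-ybbR (50 mM Hepes pH 7.6, 10 mM MgCl2). Rate came from the fluorescence difference over 30 min, ex 525/em 598 nm.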
BAZ2B inh – inhibitors of human BAZ2B bromodomain; Potency, µM (top dose mostly 114 µM), inactives show at the highest dose activity change, negative = inhibition, most hits filed as inhibitors; 4.4% of 360,000 active; AlphaScreen BAZ2B-H3K14Ac peptide displacement; Q9UIF8; note: % is set by controls: 0 for no effect and ±100 for the full control effect; nearly all actives have a fitted effect of over 60% in size
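Compounds, titrated to a top concentration of 110 uM, were incubated 30 min at room temperature with preformed BAZ2B/acetyl-K14 H3 peptide complex (50 nM each). Proximity signal was measured by AlphaScreen after 20 min with beads.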
G9a block – blocks human histone lysine methyltransferase G9a; Q96KQ7; G9a H3K9 monomethylation, AlphaScreen, 2 h; Potency, µM (highest dose often 102 µM), inactives show top-dose activity, negative = inhibition, hits mostly inhibitors; 8.8% of 350,000 active; note: % is set by controls: 0 for no effect and ±100 for the full control effect; nearly all actives have a fitted effect of over 75% in size
Target sequence (Q96KQ7 913-1193 limits assumed): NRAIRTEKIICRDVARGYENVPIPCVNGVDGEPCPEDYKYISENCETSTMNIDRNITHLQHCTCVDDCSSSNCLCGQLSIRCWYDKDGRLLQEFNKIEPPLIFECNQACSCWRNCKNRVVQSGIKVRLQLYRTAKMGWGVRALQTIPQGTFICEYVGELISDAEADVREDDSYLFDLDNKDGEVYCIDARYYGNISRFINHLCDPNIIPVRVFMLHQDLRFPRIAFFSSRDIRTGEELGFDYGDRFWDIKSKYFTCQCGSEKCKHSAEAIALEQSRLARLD
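Using a bead-based AlphaScreen, monomethylated H3K9 product from 2 h room-temperature reactions (G9a 20 nM, peptide 500 nM, SAM 20 uM) was detected with 0.5 ug/mL rabbit anti-H3K9me1 antibody.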
HP1b binding inh – HP1-beta chromodomain-methylated histone interaction inhibition; P83916; AlphaScreen HP1-beta / biotin-H3K9me3 peptide binding; Potency, µM (doses to about 114 µM), without a hit: at the top dose activity change, negative = inhibition, actives largely listed as inhibitors; 0.56% of 390,000 active; AID 540317; note: nearly all actives have a fitted effect of over 70% in size
Target sequence (P83916 whole entry, looked up): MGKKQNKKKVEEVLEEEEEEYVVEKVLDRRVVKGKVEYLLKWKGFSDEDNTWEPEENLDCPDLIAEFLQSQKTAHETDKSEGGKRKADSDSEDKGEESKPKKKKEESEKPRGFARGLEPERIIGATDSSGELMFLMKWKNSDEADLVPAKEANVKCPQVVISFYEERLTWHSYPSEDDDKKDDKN
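HP1-beta protein (50 nM final) preincubated 30 min at room temperature with biotinylated H3(1-18)K9me3 peptide (50 nM) in PBS pH 7.4, 0.01% Tween-20, then compound added for 30 min. AlphaScreen streptavidin donor/nickel chelate acceptor beads (10 ug/mL final), 30 min dark, luminescence read.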
L3MBTL1 block – blocks human L3MBTL1 | Q9Y468 | AlphaScreen L3MBTL1–H3K9me1 peptide binding | Potency, µM (series often up to 57.1 µM), for inactives: at the highest dose activity, negative = inhibition, usual class: inhibitors | 0.66% of 230,000 active; note: % is set by controls: 0 for no effect and ±100 for the full control effect; nearly all actives have a fitted effect of over 60% in size
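L3MBTL1 50 nM + b-AHA-H3(1-15)K9me1 75 nM, 30 min RT; compound added, 30 min RT; streptavidin donor/Ni-chelate acceptor beads 10 ug/mL each final, 30 min RT dark; AlphaScreen read.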
JMJD2A Tudor – blocks the human JMJD2A Tudor domain. O75164. AlphaScreen JMJD2A-Tudor / H3K4me3 peptide binding. Potency, µM (titrated, usually from 114 µM), for the others: at the top dose activity change, negative = inhibition, usual class: inhibitors. 4.4% of 390,000 active; note: % is set by controls: 0 for no effect and ±100 for the full control effect; nearly all actives have a fitted effect of over 50% in size
Numbers without * were called inactive; ? = inconclusive; . = not tested or not shown; ! = not confirmed by another sample; [ ] = remark or other dose. Most compounds without a hit are left out; they make up all but 12% or so of the library. Calls come from the whole dose curve; as a rule, active = well fitted curve in the direction sought with a large enough effect; inconclusive = small, poorly fitted or top-dose-only effect, or another doubt; inactive = no such curve, though single readings can be large; an effect the other way counts as inactive or inconclusive. Potency is the fitted concentration of half-maximal effect.

SMILES | Sfp PPTase inh | BAZ2B inh | G9a block | HP1b binding inh | L3MBTL1 block | JMJD2A Tudor
CCOC(=O)C1CCN(/C=C2/C(=O)NC(=S)N(c3cccc(OC)c3)C2=O)CC1 | 0.5% | -3.4% | 22.4µM* | 35.5% | 4.6% | -9.0%
O=C(O)c1cccc2c1NC(c1cccc([N+](=O)[O-])c1)C1CC(Sc3ccccc3[N+](=O)[O-])C(Cl)C21 (stereo unspecified) | 39.8µM* | 22.4µM* | 15.8µM* | ? | 20µM* | 22.4µM*
Cc1ccc(Sc2ccc(C=C3C(=O)N(C)C(=O)N(C)C3=O)o2)cc1 | 8.91µM* | ? | . | ? | -16.4% | -27.8%
Cc1oc(-c2cccc(Cl)c2)nc1CN1CCC(C(=O)NCCCN2CCN(c3ccc(F)cc3)CC2)CC1 | . | 22.4µM* | ? | -0.8% | . | -27.6%
COC(=O)C12CC3=C[C@H](CC3=O)Cc3ccccc3[C@@H]1CNC2=O (stereo partly specified) | -12.6% | . | . | . | . | .
Cc1cccn2c(=O)c(/C=C(\C#N)c3nc4ccccc4s3)c(Oc3ccc(F)cc3)nc12 | . | -2.4% | -25.2%[59 µM] | 47.2% | . | -8.9%
Cc1cccc(NC(=O)Cn2cc(C(=O)C3CC3)c3ccccc32)c1C | ? | -28.1% | -6.0% | -3.5% | . | -12.0%
CN1C2CC(OC(=O)C(CO)c3ccccc3)CC1C(O)C2 (stereo unspecified) | -7.3% | . | -38.1%[2.33 µM] | . | . | .
CC1(C)CC(=O)C2=C(C1)OC(N)=C([N+](=O)[O-])C2c1ccc(C#N)s1 (stereo unspecified) | 35.5µM* | ? | -9.0%[12.7 µM] | 10.5% | -9.4% | -14.7%
O=C1NC(=S)N(c2ccc(F)cc2)C(=O)/C1=C\c1ccoc1 | 20µM* | 14.1µM* | 7.94µM* | 5.62µM* | . | 3.16µM*
CCOC(=S)SSC(=S)OCC | 5.62µM* | . | ? | . | . | .
CCN(CC)c1ccc(CN(C)CCc2ccc(OC)c(OC)c2)cc1 | -7.2% | 44.7µM* | ? | ? | -4.1% | 10µM*
Cc1ccc(CN2C(=O)NC(=O)C3(Cc4c(nc5ccccn5c4=O)N4CCCCCC43)C2=O)cc1 (stereo unspecified) | -10.4% | ? | ? | 6.0% | -29.0%[11.4 µM] | -31.3%
O=c1[nH]c(=O)n(Cc2ccc(F)cc2)c(O)c1/C=N/Nc1ccccc1 | -8.1% | -15.3% | 10µM* | 7.8% | . | -32.1%
CC(C)COP(=O)(c1ccc(N(C)C)cc1)C(Nc1ccccc1)c1ccccc1 (stereo unspecified) | -6.3% | ? | ? | 48.0% | -3.8% | -35.1%[57.1 µM]
CC(=O)N1N=C(c2cccnc2)CC1c1ccccc1O (stereo unspecified) | 12.5% | -2.5% | 4.0% | 9.5% | -0.9% | -11.2%
CCN1C[C@@]2(COC)CCC(OC)[C@]34C5C[C@]6(O)[C@@H](OC)C[C@](OC(C)=O)(C([C@H](OC)C23)[C@H]14)C5[C@H]6OC(=O)c1ccc(OC)cc1 (stereo partly specified) | 29.3% | . | . | . | . | .
S=c1[nH]nc(-c2ccco2)n1Cc1ccccc1 | 22.9% | -24.9% | ? | -6.3% | 2.8% | 7.08µM*
NC(=O)[C@@H]1CCCN1C(=O)[C@H](Cc1ccccc1)NC(=O)[C@@H]1CCCN1C(=O)[C@@H](N)Cc1ccc(O)cc1 | 6.1% | . | 27.1%[59 µM] | . | . | .
Clc1ccc2c(c1)C(c1ccccc1Cl)=NCc1nnc(N3CCN(CCSc4ccccc4)CC3)n1-2 | ? | ? | -1.4%[59 µM] | ? | 3.4% | ?
O=C(Oc1ccccc1)N1CCC2(CC1)CCN(C(c1ccccc1)c1ccccc1)CC2 | 22.6% | . | 3.9%[12.7 µM] | . | . | .
CNS(=O)(=O)c1ccc(-c2ccc(C=C3C(=O)NC(=O)NC3=O)o2)cc1 | 35.5µM* | ? | 8.91µM* | 71.6% | 1.8% | -25.0%
C=CCc1cc(C=C2C(=O)N(C)C(=O)N(C)C2=O)cc(OCC)c1OCc1ccccc1 | 31.6µM* | 3.1% | 3.4% | 290.3% | 32.4% | ?
COc1ccc2[nH]c(C)c(CCNCc3cc(OC)c4c(c3)OCO4)c2c1 | . | 44.7µM* | ? | ? | -6.4% | 1.26µM*
O=C(Cc1ccccc1)N1CCN(Cc2ccc(Cl)cc2)CC1 | . | . | . | ? | . | 10µM*
Cn1c(O)c(C(=N)COc2ccccc2)c(=O)n(C)c1=O | 3.7% | 5.7% | 15.0%[0.0925 µM] | 21.4% | 3.6% | -7.3%
O=[N+]([O-])c1ccc(CNCCc2ccccc2)cc1 | -18.9% | 50.1µM* | 7.94µM* | ? | 5.8% | 20µM*
